These results are taken from PubChem BioAssay (Tox21).

Assay [1] is described as follows: Nuclear factor erythroid 2-related factor 2/antioxidant responsive element (Nrf2/ARE) small molecule agonists: qHTS cell viability counter screen in human keratinocytes (AID 1919968; active means well fitted curve in the direction sought with a large enough effect in the repeat runs; an effect the other way counts as inactive or inconclusive; further: nearly all actives have a fitted effect of over 55% in size). Put shortly:
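Measured as CellTiter-Fluor fluorescence, this readout tracks cytotoxicity in the same wells as the ARE-luciferase screen. HaCaT reporter cells (1,500/well) received compounds after a 5 h pre-incubation and were exposed for 23 h.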
On the technique in general: qHTS replaces the single test concentration by a dilution series.

Assay [2] is described as follows: Nuclear factor erythroid 2-related factor 2/antioxidant responsive element (Nrf2/ARE) small molecule agonists: luciferase reporter gene qHTS assay in human keratinocytes (AID 1919969). Further: nearly all actives have a fitted effect of over 35% in size.
For assay [3], the target named is Gonadotropin-releasing hormone receptor (Homo sapiens) (UniProt P30968). Nature of the assay: Human gonadotropin-releasing hormone receptor (GnRHR) small molecule agonists, calcium flux assay in GnRHR-HEK293 cells (AID 1920063). Further: nearly all actives have a fitted effect of over 35% in size. The method, boiled down:
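Fluorescence kinetics (480 nm excitation, 540 nm emission; 3 min, 1 s steps) report calcium mobilisation in human GnRHR-HEK293 cells in agonist mode. Dye incubation: 1 h, 37 C.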
(In general: Calcium flux is commonly read through the fluorescence of an indicator in the cells.)

The target in assay [4] is KiSS-1 receptor (Homo sapiens) (UniProt Q969F8). Nature of the assay: Human kisspeptin (KISS1R) small molecule agonists, calcium flux assay in KISS1R-HEK293 cells (AID 1920064; active means well fitted curve in the direction sought with a large enough effect in the repeat runs; an effect the other way counts as inactive or inconclusive). Put shortly:
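Measures KISS1R agonism through calcium-sensitive dye fluorescence in stably transfected HEK293 cells, read for 3 min after pin-tool compound delivery; 15-point titrations in triplicate.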

The nature of assay [5]: G protein-coupled receptor (GPCR) small molecule agonists, calcium flux assay: HEK293 wild type cell line counter screen (AID 1920065). Put shortly: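 Readout: fluorescence at 480 nm excitation/540 nm emission, sampled at 1 s intervals for 3 min. Cells had been cultured 18 h, then dye-loaded 1 h at 37 C before compound or ATP addition.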
Assay [6] can be described thus: p53 small molecule agonists, cell-based qHTS assay with rat liver microsomes (AID 1963578). The method, boiled down:
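With rat liver microsomes and NADPH present (0.5 mg/mL final each), p53RE-bla cells are treated with compound for 16 h at 37 C. LiveBLAzer detection mixture is then applied for 2 h at room temperature in the dark.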

Assay [7] in a line: p53 small molecule agonists, cell-based qHTS assay with human liver microsomes: qHTS cell viability counter screen (AID 1963579). Further: nearly all actives have a fitted effect of over 45% in size. Put shortly: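 In this multiplexed counter screen, the reporter plates were subsequently treated with CellTiter-Glo so that cell viability, reflected by luminescence, could be recorded for p53RE-bla cells dosed 16 h with compounds under microsomal activation (HLM and NADPH).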

The nature of assay [8]: p53 small molecule agonists, cell-based qHTS assay with rat liver microsomes: qHTS cell viability counter screen (AID 1963580). Further: nearly all actives have a fitted effect of over 45% in size. Put shortly: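 p53RE-bla HCT-116 cells (4,000/well) rested 5 h at 37 C, then given Tox21 compounds in DMSO with rat liver microsomes (0.5 mg/mL final) plus NADPH (0.5 mg/mL final) for 16 h at 37 C. Viability read by CellTiter-Glo luminescence after 30 min at room temperature.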

The nature of assay [9]: p53 small molecule agonists, cell-based qHTS assay: qHTS cell viability counter screen (AID 1963581). Further: nearly all actives have a fitted effect of over 45% in size. The method, boiled down: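 In the same plates used for the p53 bla reporter, HCT-116 cells given compounds for 16 h at 37 C received CellTiter-Glo; luminescence was recorded 30 min later at room temperature.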
A short description of assay [10]: p53 small molecule agonists, cell-based qHTS assay (AID 1963582; active means well fitted activation curve with a large enough effect in the signal ratio in the repeat runs, not every such curve was filed as active; the % refers to the signal ratio). The method, boiled down:
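Compounds are pin-transferred in DMSO onto p53RE-bla cells and incubated 16 h at 37 C. The B/G FRET beta-lactamase substrate is then applied for 2 h at RT and fluorescence recorded.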

In assay [11] the target is 5-hydroxytryptamine receptor 2A (Homo sapiens) (UniProt P28223). Kind of assay: 5-hydroxytryptamine receptor 2A (HTR2A) small molecule antagonists, cell-based qHTS assay (AID 1963586). Further: nearly all actives have a fitted effect of over 45% in size. Put shortly:
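Antagonist-mode intracellular calcium assay: DOI (4 nM) added after 5 min compound pre-incubation at room temperature to dye-loaded HTR2A-CHO cells. Fluorescence followed for 3 min, sampled every second.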

The target is the same in assay [12]. Kind of assay: 5-hydroxytryptamine receptor 2A (HTR2A) small molecule agonists, cell-based qHTS assay (AID 1963587). Further: nearly all actives have a fitted effect of over 30% in size. Put shortly:
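HTR2A-CHO cells, plated 18 h at 37 C/5% CO2, dye-loaded 1 h at 37 C; compounds in DMSO added by pin tool (agonist mode). Intracellular calcium flux read as kinetic fluorescence on FDSS over 2 min at 1 s intervals.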

Assay [13] has as its target Muscarinic acetylcholine receptor M1 (Homo sapiens) (UniProt P11229). Nature of the assay: Cholinergic receptor muscarinic 1 (CHRM1) small molecule antagonists, cell-based qHTS assay (AID 1963588). Further: nearly all actives have a fitted effect of over 40% in size. Further: potency means the concentration at half of the fitted maximal effect. Put shortly: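 CHRM1-CHO calcium-flux assay, antagonist mode. Cells were seeded 18 h, dye-loaded 1 h at 37 C and given compound for 5 min at RT, then acetylcholine was added at 50nM. FDSS fluorescence was read 3 min; 15 concentrations, three runs.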

Assay [14] has the same target. Kind of assay: Cholinergic receptor muscarinic 1 (CHRM1) small molecule agonists, cell-based qHTS assay (AID 1963589). Further: nearly all actives have a fitted effect of over 35% in size. The method, boiled down: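 Each compound was tested at 15 concentrations across three independent runs on dye-loaded CHO cells stably expressing human CHRM1, reading intracellular calcium fluorescence kinetically at 1 sec intervals.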
Assay [15] in a line: cAMP Responsive Elements (CRE) small molecule agonists, cell-based qHTS assay (AID 1963590). The method, boiled down:
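Cell line: CRE-bla HEK 293T; medium DMEM/10% dialyzed FBS/0.1 mM NEAA/1 mM pyruvate/25 mM HEPES; 3 h compound exposure; beta-lactamase FRET readout after 2 h substrate loading at RT.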

Assay [16] is described as follows: cAMP Responsive Elements (CRE) small molecule antagonists, cell-based qHTS assay (AID 1963591; active means well fitted inhibition curve with a large enough effect in the signal ratio in the repeat runs, not every such curve was filed as active; the % refers to the signal ratio). Put shortly:
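Inhibition of NKH477-driven (0.25 uM final) CRE-beta-lactamase signal in HEK293T cells, 3 h compound exposure at 37 °C, detected by FRET substrate fluorescence.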

Assay [17] addresses Beta-2 adrenergic receptor (Homo sapiens) (UniProt P07550). Kind of assay: Adrenergic beta2 receptor (ADRB2) small molecule antagonists, cell-based qHTS assay (AID 1963592). Further: series mostly up to about 92 µM; nearly all actives have a fitted effect of over 50% in size. Put shortly: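 Cells (CHO, stable ADRB2 overexpression) incubated 18-20hr at 37C; compounds added from DMSO; agonist mix (1nM isoproterenol, 100uM IBMX, 25uM Ro-20-1724) added; 0.5hr RT; d2-cAMP and anti-cAMP-cryptate added; 1hr RT; 665/615 nm read.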

The target in assay [18] is D(2) dopamine receptor (Homo sapiens) (UniProt P14416). Nature of the assay: Dopamine D2 receptor (DRD2) small molecule agonists, cell-based qHTS assay (AID 1963594). Further: nearly all actives have a fitted effect of over 35% in size. The method, boiled down:
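HEK293 cells stably expressing DRD2 were cultured 24 h at 37 C, then given Ro20-1724 (0.1 mM final) and compounds for 10 min at room temperature. NKH477 (200nM) was then added for 30 min. cAMP was read by HTRF.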

For assay [19] the target is unchanged. Nature of the assay: Dopamine D2 receptor (DRD2) small molecule antagonists, cell-based qHTS assay (AID 1963595; active means well fitted inhibition curve with a large enough effect in the signal ratio in the repeat runs, with a control signal flat; the % refers to the signal ratio). Put shortly:
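Stable D2 receptor HEK293 line, 24 h after seeding. Compound preincubated 10 min, then quinpirole (12 nM) with forskolin analogue NKH477 (200 nM), 30 min, room temperature. Detection by time-resolved FRET of cAMP.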

Assay [20] is described as follows: p53 small molecule agonists, cell-based qHTS assay with human liver microsomes (AID 1963577).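 Further: p53 response element beta-lactamase reporter cells with liver microsomes plus NADPH.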 Put shortly:
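16 h, 37 C exposure of p53RE-bla cells to compounds with human liver microsomes and NADPH (0.5 mg/mL final each); detection via LiveBLAzer mixture, 2 h dark at room temperature.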

Results filed as inconclusive are left out. Active and inactive are the calls of the source. Unless noted, the call rests on the fitted dose curve.

Sequence of KiSS-1 receptor (Homo sapiens) (Q969F8 whole entry, looked up): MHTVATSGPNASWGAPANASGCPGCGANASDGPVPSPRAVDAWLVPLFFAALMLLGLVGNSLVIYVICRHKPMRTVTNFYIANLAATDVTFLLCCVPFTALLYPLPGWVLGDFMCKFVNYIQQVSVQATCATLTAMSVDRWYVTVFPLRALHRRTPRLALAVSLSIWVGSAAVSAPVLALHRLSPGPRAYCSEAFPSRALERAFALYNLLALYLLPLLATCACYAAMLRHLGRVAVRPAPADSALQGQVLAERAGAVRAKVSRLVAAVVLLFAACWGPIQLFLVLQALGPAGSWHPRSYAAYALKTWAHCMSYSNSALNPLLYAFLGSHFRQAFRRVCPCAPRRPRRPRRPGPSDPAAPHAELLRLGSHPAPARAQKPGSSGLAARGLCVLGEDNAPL
Sequence of D(2) dopamine receptor (Homo sapiens) (P14416 whole entry, looked up): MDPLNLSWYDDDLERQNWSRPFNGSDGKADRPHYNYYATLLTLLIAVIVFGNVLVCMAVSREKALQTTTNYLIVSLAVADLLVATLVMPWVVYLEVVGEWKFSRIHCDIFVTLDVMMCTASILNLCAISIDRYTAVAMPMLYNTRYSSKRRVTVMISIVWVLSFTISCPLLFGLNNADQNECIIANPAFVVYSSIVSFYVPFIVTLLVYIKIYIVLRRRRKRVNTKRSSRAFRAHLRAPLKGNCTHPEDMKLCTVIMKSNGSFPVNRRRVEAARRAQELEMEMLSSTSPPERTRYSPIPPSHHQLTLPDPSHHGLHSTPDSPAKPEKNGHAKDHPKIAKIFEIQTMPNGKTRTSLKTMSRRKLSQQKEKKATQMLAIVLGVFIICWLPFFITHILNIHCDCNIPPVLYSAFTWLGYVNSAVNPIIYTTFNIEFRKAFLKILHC
Sequence of Gonadotropin-releasing hormone receptor (Homo sapiens) (P30968 whole entry, looked up): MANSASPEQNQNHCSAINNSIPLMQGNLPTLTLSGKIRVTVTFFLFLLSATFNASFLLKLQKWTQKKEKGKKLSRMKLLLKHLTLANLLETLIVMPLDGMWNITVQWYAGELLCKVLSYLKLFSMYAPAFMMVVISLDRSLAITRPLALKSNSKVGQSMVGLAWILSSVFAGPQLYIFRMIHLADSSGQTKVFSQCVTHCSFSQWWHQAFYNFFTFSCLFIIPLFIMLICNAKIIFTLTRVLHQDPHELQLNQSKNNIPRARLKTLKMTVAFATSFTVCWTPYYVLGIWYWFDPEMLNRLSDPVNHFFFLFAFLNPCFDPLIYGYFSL
Sequence of Muscarinic acetylcholine receptor M1 (Homo sapiens) (P11229 whole entry, looked up): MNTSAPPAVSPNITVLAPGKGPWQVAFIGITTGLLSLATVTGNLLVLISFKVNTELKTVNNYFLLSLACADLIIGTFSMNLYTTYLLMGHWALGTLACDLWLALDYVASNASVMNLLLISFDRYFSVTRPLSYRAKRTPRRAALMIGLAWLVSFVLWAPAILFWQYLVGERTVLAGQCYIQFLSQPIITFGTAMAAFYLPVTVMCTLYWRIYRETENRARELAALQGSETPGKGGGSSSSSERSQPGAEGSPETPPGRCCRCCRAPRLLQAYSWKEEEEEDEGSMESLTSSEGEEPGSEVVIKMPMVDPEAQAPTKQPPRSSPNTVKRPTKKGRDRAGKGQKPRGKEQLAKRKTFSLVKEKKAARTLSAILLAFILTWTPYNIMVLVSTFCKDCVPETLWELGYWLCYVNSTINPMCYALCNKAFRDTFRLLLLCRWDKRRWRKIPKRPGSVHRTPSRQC
Sequence of Beta-2 adrenergic receptor (Homo sapiens) (P07550 whole entry, looked up): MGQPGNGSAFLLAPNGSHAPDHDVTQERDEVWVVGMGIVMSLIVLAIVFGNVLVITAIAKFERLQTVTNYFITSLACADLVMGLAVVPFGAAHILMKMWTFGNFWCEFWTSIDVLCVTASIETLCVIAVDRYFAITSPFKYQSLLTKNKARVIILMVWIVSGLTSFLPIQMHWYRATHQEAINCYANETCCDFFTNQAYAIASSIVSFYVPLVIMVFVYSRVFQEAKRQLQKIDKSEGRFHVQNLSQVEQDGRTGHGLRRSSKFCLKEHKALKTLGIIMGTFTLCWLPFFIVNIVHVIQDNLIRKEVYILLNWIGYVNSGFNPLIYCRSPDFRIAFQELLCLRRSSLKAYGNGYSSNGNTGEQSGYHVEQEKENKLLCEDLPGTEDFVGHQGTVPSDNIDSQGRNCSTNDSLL
Sequence of 5-hydroxytryptamine receptor 2A (Homo sapiens) (P28223 whole entry, looked up): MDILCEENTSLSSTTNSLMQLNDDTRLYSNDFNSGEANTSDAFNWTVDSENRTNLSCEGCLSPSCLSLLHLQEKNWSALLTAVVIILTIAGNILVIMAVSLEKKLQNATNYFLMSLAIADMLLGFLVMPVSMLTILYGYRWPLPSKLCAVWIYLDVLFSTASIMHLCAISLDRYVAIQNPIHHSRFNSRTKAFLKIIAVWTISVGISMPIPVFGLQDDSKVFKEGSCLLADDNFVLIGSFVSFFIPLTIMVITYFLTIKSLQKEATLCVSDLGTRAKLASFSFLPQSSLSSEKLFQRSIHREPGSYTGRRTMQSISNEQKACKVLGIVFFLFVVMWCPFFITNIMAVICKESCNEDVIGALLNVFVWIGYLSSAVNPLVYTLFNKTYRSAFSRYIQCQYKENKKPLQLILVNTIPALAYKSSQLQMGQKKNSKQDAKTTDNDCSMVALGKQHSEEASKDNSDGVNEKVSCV

For `CC1(C)C(=O)C(C)(C)C1=O`, the Potency result in [1], in assay [2], in [3], in assay [6], in assay [7] and in assay [8] was “inactive” each time. In addition, the Potency result in [9], in [10], in assay [11], in [12], in [13] and in [14] was “inactive” in each case. Moreover, the Potency result in assay [15], in assay [16], in assay [17], in [18] and in assay [19] was “inactive” in each case. Also, the result in [4] and in assay [5] was inactive.
For the molecule `O=C(CCOCCOCCOCCOCCC(=O)Nc1c(I)cc(I)c(C(=O)O)c1I)Nc1c(I)cc(I)c(C(=O)O)c1I`, the Potency result in assay [1], in [2], in assay [3], in assay [6], in [7] and in assay [8] was “inactive” throughout. Further, the Potency result in assay [9], in assay [10], in assay [12], in [13], in assay [14] and in assay [15] was “inactive” throughout. Moreover, the Potency result in [16], in assay [17], in [18] and in [19] was “inactive” throughout. Further, the outcome in assay [4] and in assay [5] was inactive.
Consider `CC/C=C(\C)C=O`, for which the Potency entry in assay [1], in assay [2], in assay [3], in assay [6], in assay [7] and in assay [8] was “inactive” in each case. The Potency result in [9], in assay [10], in [12], in assay [13], in assay [14] and in assay [15] was “inactive” throughout. Also, the Potency entry in [16], in [17], in assay [18] and in [19] was “inactive” throughout. Also, the outcome in assay [4] and in assay [5] was inactive.
Turning to `CC/C=C\CCOC(=O)c1ccccc1O`, the Potency result in [1], in assay [2], in assay [3], in [20], in [9] and in assay [10] was “inactive” in each case. For the same molecule, the Potency result in assay [11], in [12], in [13], in assay [14], in assay [15] and in assay [16] was “inactive” each time. In addition, the Potency entry in [18] and in assay [19] was “inactive” in each case. In addition, the result in assay [4] and in assay [5] was inactive.
In the case of `CN1CCCN=C1COC(=O)C(O)(c1ccccc1)C1CCCCC1` (stereo not drawn), the Potency entry in [1], in [2], in assay [3], in [6], in assay [7] and in [8] was “inactive” each time. The Potency result in assay [9], in assay [10], in assay [11], in assay [12], in assay [14] and in assay [16] was “inactive” in each case. The Potency entry in assay [17] and in assay [18] was “inactive” each time. Besides, the outcome in [4] and in assay [5] was inactive. Further, the Potency in [13] was 11.6 nM (active).
As to `CSc1nc(NC2CC2)nc(NC(C)(C)C)n1`, the Potency entry in [1], in assay [2], in assay [3], in assay [6], in assay [7] and in assay [8] was “inactive” in each case. The Potency result in assay [9], in assay [10], in assay [11], in [13], in [15] and in assay [17] was “inactive” in each case. For the same molecule, the Potency result in assay [19] was “inactive”. The result in assay [4] and in [5] was inactive.
For `CCCC(=O)O[C@]1(C(=O)CC)CC[C@H]2[C@@H]3CCC4=CC(=O)CC[C@]4(C)[C@H]3[C@@H](O)C[C@@]21C`, the Potency entry in assay [1], in assay [2], in assay [3], in assay [6], in assay [7] and in [8] was “inactive” in each case. The Potency result in assay [9], in assay [10], in [11], in assay [14], in assay [17] and in assay [18] was “inactive” in each case. In addition, the Potency result in assay [19] is “inactive”. Besides, the outcome in assay [4] and in assay [5] was inactive.
